Data: PubChem BioAssay (EPA / NIEHS)
Records with an inconclusive call do not appear. Active and inactive are the calls of the source. Rule for the calls, unless noted: active = hit-call score of the fitted dose curve at least 0.9, where 1 is the maximum; inactive = score below 0.9.

Tests used:
[1] = target: Myc proto-oncogene protein (Homo sapiens) (UniProt P01106); test: ATG_Myc_CIS: Attagene CIS-FACTORIAL HepG2 Assay for human Myelocytomatosis (Myc) Proto-Oncogene Transcription Factor (AID 2282990); conditions: HepG2, Attagene cis-reporter transcription factor activity; actives raise or lower the signal
Chain of Myc proto-oncogene protein (Homo sapiens) (P01106 whole entry, looked up): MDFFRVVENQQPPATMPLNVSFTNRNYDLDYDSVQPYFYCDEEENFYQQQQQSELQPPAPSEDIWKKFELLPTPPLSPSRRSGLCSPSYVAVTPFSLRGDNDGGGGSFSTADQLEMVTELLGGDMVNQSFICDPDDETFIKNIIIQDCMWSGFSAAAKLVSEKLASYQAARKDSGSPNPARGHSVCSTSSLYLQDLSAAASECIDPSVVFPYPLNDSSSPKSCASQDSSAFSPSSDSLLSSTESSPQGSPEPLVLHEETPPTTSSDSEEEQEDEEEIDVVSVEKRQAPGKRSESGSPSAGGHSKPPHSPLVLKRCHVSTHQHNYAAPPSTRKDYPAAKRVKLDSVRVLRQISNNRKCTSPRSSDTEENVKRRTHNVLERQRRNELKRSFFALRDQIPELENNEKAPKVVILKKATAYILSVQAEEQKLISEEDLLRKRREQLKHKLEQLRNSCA
Method in brief: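 HepG2, transient MRTU transfection (cis promoters, endogenous TFs); 24 h dosing; TriZol RNA → oligo(dT) RT → PCR → 6-FAM primer extension → HpaI cut → CE. Bidirectional fit vs DMSO.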

[2] = ATG_Oct_MLP_CIS: Attagene CIS-FACTORIAL HepG2 Assay for human Octamer-Binding Transcription Factor (Oct) (AID 2282993); conditions: HepG2 Attagene cis-factorial Oct reporter, mRNA; actives raise or lower the signal
Method in brief: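 Using HepG2 cells bearing transfected cis-reporter constructs, mRNA induction was read after 24 h by fluorescent RT-PCR and capillary electrophoresis, with DMSO defining baseline for gain- or loss-of-signal fits.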

[3] = BSK_3C_TissueFactor: BioMAP Diversity Plus: 3C Assay for Tissue Factor Biomarker Activity (AID 2282997); conditions: BioMAP 3C HUVEC, tissue factor biomarker readout; actives raise or lower the signal
Method in brief: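 Primary human umbilical vein endothelial cells in the 3C system were exposed to test chemical for 24 h, then Tissue Factor measured by ELISA. Activity was fitted bidirectionally against DMSO as negative control and baseline.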

[4] = BSK_3C_uPAR: BioMAP Diversity Plus: 3C Assay for Urokinase-type plasminogen activator receptor (uPAR) Biomarker Activity (AID 2282998); conditions: BioMAP 3C HUVEC, uPAR biomarker ELISA; actives raise or lower the signal
Method in brief: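 In this endothelial cell-based assay, human umbilical vein primary cells were treated with chemicals and harvested at 24 h. uPAR was quantified using ELISA, with gains or losses fitted relative to DMSO controls.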

[5] = BSK_3C_VCAM1: BioMAP Diversity Plus: 3C Assay for Vascular cell adhesion molecule 1 (VCAM1) Biomarker Activity (AID 2282999); conditions: BioMAP 3C HUVEC, VCAM1 ELISA, cytokine-stimulated; actives raise or lower the signal
Method in brief: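 Endothelial cells from human umbilical vein are treated with test chemical. At 24 h, VCAM-1 is measured by ELISA, and responses in either direction are fitted relative to DMSO.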

[6] = BSK_4H_Eotaxin3: BioMAP Diversity Plus: 4H Assay for Eotaxin 3 Biomarker Activity (AID 2283000); conditions: primary human endothelial cells (HUVEC); actives raise or lower the signal;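 for outcome: CCL26 protein level quantified by ELISA in parallel with SRB cytotoxicity check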
Method in brief: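 HUVEC, 24 h post-dose, ELISA for Eotaxin-3/CCL26. Gain or loss of signal fitted bidirectionally vs DMSO baseline.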

[7] = target: human Peroxisome Proliferator-activated Receptor alpha (PPARa), PPARA (gene 5465) (UniProt Q07869); test: ATG_PPARa_TRANS: Attagene TRANS-FACTORIAL HepG2 Assay for human Peroxisome Proliferator-activated Receptor alpha (PPARa) (AID 2283001; active = hit-call score of the fitted dose curve at least 0.9, where 1 is the maximum)
Chain of human Peroxisome Proliferator-activated Receptor alpha (PPARa), PPARA (gene 5465) (Q07869 whole entry, looked up, the tested form may be a part): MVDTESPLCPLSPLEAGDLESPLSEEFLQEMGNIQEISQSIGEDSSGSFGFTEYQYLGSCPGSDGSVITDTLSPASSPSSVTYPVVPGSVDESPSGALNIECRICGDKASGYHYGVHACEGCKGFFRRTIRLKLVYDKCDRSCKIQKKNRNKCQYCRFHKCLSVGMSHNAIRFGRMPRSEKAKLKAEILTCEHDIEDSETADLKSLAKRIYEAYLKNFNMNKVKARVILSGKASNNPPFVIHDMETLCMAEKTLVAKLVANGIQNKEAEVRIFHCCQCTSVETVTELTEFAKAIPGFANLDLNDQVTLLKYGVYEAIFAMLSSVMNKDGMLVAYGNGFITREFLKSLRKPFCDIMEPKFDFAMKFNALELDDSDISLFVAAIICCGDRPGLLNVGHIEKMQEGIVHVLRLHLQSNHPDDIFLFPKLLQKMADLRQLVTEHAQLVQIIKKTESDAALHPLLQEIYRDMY
Method in brief: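 Read-out is fluorescence of reporter cDNA fragments resolved by capillary electrophoresis after RT-PCR. Human HepG2 liver cells carried transfected PPARa-Gal4 chimera and GAL4-UAS reporter units, treated 24 h; activity scored as increase over DMSO.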

[8] = read-out: Intercellular Adhesion Molecule 1 (ICAM1), ICAM1 (gene 3383); test: BSK_3C_ICAM1: BioMAP Diversity Plus: 3C Assay for Intercellular Adhesion Molecule 1 (ICAM1) Biomarker Activity (AID 2283003); conditions: primary human endothelial cells (HUVEC); actives raise or lower the signal
Method in brief: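 HUVEC primary cells stimulated under 3C conditions; ICAM1 measured by ELISA 24 h after compound dosing. Curves fitted bidirectionally against the DMSO baseline. Overt cytotoxicity checked by SRB staining of parallel cultures.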

[9] = target: Nuclear receptor subfamily 1 group I member 2 (Homo sapiens) (UniProt O75469); test: ATG_PXR_TRANS: Attagene TRANS-FACTORIAL HepG2 Assay for human Pregnane X Receptor (PXR) (AID 2283008; active = hit-call score of the fitted dose curve at least 0.9, where 1 is the maximum)
Chain of Nuclear receptor subfamily 1 group I member 2 (Homo sapiens) (O75469 whole entry, looked up, the tested form may be a part): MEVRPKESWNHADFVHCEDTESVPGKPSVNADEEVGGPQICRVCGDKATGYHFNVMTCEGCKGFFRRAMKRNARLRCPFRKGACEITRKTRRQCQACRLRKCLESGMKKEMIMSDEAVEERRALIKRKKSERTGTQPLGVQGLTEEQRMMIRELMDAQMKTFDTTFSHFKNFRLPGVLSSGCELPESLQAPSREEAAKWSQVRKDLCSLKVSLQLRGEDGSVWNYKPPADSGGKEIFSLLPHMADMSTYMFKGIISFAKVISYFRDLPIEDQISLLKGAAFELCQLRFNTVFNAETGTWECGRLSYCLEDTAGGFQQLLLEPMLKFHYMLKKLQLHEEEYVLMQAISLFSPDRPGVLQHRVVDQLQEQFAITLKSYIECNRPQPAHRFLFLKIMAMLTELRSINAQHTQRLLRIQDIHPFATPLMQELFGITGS
Method in brief: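 HepG2 cells transiently transfected with GAL4-UAS reporter units and PXR-Gal4 chimera, exposed 24 h. Reporter mRNA quantified by RT-PCR, fluorescent labelling, HpaI digestion and capillary electrophoresis; gain of signal vs DMSO.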

[10] = target: Retinoic acid receptor RXR-alpha (Homo sapiens) (UniProt P19793); test: ATG_RXRa_TRANS: Attagene TRANS-FACTORIAL HepG2 Assay for human Retinoid X Receptor alpha (RXRa) (AID 2283012; active = hit-call score of the fitted dose curve at least 0.9, where 1 is the maximum)
Chain of Retinoic acid receptor RXR-alpha (Homo sapiens) (P19793 whole entry, looked up, the tested form may be a part): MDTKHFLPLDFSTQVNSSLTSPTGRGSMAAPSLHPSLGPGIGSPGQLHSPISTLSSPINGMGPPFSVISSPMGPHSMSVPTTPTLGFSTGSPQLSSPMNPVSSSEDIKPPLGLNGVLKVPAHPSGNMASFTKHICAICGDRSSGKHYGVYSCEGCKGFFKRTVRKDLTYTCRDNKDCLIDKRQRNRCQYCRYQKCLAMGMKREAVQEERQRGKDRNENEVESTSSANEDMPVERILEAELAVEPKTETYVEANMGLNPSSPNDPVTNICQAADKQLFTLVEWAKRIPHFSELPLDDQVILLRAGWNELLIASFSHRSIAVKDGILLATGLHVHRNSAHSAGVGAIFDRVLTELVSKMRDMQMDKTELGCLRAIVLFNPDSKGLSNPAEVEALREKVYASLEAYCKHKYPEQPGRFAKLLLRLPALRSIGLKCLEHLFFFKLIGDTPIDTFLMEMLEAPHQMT
Method in brief: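 HepG2 cells transiently transfected with GAL4-UAS reporter units and chimeric RXRa-Gal4 protein, treated 24 h. Reporter mRNA measured by RT-PCR, fluorescent labelling, HpaI digestion and capillary electrophoresis. Induction fitted against DMSO.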

[11] = ATG_NF_kB_CIS: Attagene CIS-FACTORIAL HepG2 Assay for human Nuclear Factor Kappa B (NF-kB) (AID 2282991); conditions: HepG2 Attagene cis-factorial NF-kB reporter mRNA; actives raise or lower the signal
Method in brief: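 HepG2, transient multi-reporter transfection, cis promoter elements (endogenous TFs). 24 h exposure. Total RNA → RT → PCR → 6-FAM label → HpaI → CE. Gain/loss vs DMSO.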

[12] = ATG_NRF2_ARE_CIS: Attagene CIS-FACTORIAL HepG2 Assay for human Nuclear Factor Erythroid 2 Related Factor 2 (NFR2) response to Antioxidant Response Elements (ARE) (AID 2282992); conditions: HepG2 Attagene ARE/NRF2 reporter, transcription factor activity; actives raise or lower the signal;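 for AC50: reporter mRNA level measured by RT-PCR and capillary electrophoresis fluorescence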
Method in brief: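 HepG2 cells transiently transfected with multiplexed cis-element reporter constructs, 24 h after chemical dosing; reporter mRNA quantified by RT-PCR, fluorescent primer extension, HpaI digestion and capillary electrophoresis. Bidirectional fit relative to DMSO.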

[13] = BSK_3C_Proliferation: Cell Proliferation Assessment in the BioMAP Diversity Plus: 3C Assay (AID 2283006); conditions: primary human endothelial cells (HUVEC);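 for AC50: potency may reflect either rise or fall in cell number versus DMSO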
Method in brief: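 Subconfluent HUVEC (3C system) cultured with chemical; relative cell number read at 48 h by sulforhodamine B total-protein staining (0.1% SRB after 10% TCA fixation, 560 nm). Bidirectional fit relative to DMSO.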

[14] = target: Peroxisome proliferator-activated receptor gamma (Homo sapiens) (UniProt P37231); test: ATG_PPARg_TRANS: Attagene TRANS-FACTORIAL HepG2 Assay for human Peroxisome Proliferator-activated Receptor-gamma (PPARg) (AID 2283007; active = hit-call score of the fitted dose curve at least 0.9, where 1 is the maximum)
Chain of Peroxisome proliferator-activated receptor gamma (Homo sapiens) (P37231 whole entry, looked up): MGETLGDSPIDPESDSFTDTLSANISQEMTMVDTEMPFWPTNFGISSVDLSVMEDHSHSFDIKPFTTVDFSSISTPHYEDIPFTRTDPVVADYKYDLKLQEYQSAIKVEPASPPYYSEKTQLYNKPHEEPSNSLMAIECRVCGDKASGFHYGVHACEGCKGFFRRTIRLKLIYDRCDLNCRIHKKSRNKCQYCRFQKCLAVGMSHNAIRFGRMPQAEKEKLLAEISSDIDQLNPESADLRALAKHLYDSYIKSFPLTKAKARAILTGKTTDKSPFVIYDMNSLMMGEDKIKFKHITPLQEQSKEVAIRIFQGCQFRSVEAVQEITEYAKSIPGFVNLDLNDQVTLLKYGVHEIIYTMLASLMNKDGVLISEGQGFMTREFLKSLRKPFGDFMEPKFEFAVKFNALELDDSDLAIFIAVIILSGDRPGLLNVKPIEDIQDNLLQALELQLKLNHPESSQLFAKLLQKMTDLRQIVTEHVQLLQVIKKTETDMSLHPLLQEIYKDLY
Method in brief: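 Multiplexed reporter transcription units in HepG2, 24 h dosing, reporter transcripts quantified by fluorescent RT-PCR and capillary electrophoresis. Increase over DMSO scored.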

[15] = target: human RAR-related Orphan Receptor beta (RORb), RORB (gene 6096) (UniProt Q92753); test: ATG_RORb_TRANS: Attagene TRANS-FACTORIAL HepG2 Assay for human RAR-related Orphan Receptor beta (RORb) (AID 2283010; active = hit-call score of the fitted dose curve at least 0.9, where 1 is the maximum)
Chain of human RAR-related Orphan Receptor beta (RORb), RORB (gene 6096) (Q92753 whole entry, looked up, the tested form may be a part): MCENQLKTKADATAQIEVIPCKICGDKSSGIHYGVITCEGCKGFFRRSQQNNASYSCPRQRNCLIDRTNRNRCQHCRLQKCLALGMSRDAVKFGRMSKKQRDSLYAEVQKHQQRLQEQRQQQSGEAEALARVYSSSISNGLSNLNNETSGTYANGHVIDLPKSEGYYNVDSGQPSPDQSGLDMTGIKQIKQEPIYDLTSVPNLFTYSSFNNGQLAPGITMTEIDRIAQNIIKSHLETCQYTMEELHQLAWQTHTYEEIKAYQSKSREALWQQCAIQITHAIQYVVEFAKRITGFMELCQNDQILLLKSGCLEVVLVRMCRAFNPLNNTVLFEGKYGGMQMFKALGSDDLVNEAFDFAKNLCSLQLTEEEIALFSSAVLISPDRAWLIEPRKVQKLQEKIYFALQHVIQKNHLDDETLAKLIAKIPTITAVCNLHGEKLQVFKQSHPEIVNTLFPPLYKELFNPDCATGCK
Method in brief: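 HepG2 cells transiently transfected with GAL4-UAS reporter units expressing chimeric NR-Gal4 protein; reporter mRNA measured 24 h after dosing by RT-PCR, 6-FAM labelling and capillary electrophoresis. Gain-of-signal fitted relative to DMSO baseline.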

[16] = target: human Retinoic Acid Receptor gamma (RARg), RARG (gene 5916) (UniProt P13631); test: ATG_RARg_TRANS: Attagene TRANS-FACTORIAL HepG2 Assay for human Retinoic Acid Receptor gamma (RARg) (AID 2283009; active = hit-call score of the fitted dose curve at least 0.9, where 1 is the maximum)
Chain of human Retinoic Acid Receptor gamma (RARg), RARG (gene 5916) (P13631 whole entry, looked up, the tested form may be a part): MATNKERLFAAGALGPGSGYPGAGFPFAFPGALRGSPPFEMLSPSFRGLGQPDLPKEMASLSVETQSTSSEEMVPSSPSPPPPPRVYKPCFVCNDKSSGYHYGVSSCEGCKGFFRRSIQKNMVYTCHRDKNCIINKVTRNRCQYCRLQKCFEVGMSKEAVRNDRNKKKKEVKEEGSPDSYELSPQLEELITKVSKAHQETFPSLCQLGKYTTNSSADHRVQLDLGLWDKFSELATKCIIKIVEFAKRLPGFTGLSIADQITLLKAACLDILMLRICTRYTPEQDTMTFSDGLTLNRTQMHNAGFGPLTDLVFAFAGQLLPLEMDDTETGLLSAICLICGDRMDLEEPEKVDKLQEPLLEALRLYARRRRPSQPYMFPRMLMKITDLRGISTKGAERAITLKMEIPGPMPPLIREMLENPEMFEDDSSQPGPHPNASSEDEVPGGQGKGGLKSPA
Method in brief: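 HepG2 transiently transfected with GAL4-UAS reporter units and chimeric NR-Gal4 constructs; 24 h compound exposure. Reporter mRNA quantified by RT-PCR, FAM labeling, HpaI digestion and capillary electrophoresis; gain-of-signal versus DMSO.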

[17] = target: human Peroxisome Proliferator-activated Receptor delta (PPARd), PPARD (gene 5467) (UniProt Q03181); test: ATG_PPARd_TRANS: Attagene TRANS-FACTORIAL HepG2 Assay for human Peroxisome Proliferator-activated Receptor delta (PPARd) (AID 2283002; active = hit-call score of the fitted dose curve at least 0.9, where 1 is the maximum)
Chain of human Peroxisome Proliferator-activated Receptor delta (PPARd), PPARD (gene 5467) (Q03181 whole entry, looked up, the tested form may be a part): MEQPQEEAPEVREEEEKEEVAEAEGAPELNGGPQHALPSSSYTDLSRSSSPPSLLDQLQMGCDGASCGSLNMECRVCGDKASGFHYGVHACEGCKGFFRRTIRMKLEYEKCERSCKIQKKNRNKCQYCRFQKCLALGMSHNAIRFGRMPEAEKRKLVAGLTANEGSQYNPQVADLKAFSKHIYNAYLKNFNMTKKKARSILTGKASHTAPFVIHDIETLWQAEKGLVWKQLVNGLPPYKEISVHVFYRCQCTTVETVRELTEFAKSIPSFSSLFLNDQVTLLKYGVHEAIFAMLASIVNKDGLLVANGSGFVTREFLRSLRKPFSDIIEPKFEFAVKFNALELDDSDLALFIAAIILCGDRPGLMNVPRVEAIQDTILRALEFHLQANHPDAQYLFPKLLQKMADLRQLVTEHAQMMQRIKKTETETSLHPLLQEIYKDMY
Method in brief: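 Transient HepG2 transfection (multiple GAL4-UAS RTUs, chimeric receptor-Gal4); 24 h dosing; total RNA → oligo(dT) RT → PCR → 6-FAM primer extension → HpaI cut → CE. Positive direction vs DMSO.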

[18] = target: human Retinoic Acid Receptor beta (RARb), RARB (gene 5915) (UniProt P10826); test: ATG_RARb_TRANS: Attagene TRANS-FACTORIAL HepG2 Assay for human Retinoic Acid Receptor beta (AID 2283004; active = hit-call score of the fitted dose curve at least 0.9, where 1 is the maximum)
Chain of human Retinoic Acid Receptor beta (RARb), RARB (gene 5915) (P10826 whole entry, looked up, the tested form may be a part): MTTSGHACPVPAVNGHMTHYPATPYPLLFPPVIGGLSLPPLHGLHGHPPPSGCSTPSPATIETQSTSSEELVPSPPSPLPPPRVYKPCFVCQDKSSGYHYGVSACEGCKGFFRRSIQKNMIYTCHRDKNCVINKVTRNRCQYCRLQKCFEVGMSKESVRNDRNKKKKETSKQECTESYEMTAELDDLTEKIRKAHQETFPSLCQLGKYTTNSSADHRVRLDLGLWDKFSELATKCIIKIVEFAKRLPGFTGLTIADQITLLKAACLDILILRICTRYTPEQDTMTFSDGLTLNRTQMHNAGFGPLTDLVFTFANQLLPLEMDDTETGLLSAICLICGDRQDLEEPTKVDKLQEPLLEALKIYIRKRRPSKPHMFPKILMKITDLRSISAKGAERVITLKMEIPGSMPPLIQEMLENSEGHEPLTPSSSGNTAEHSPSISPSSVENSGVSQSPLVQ
Method in brief: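 HepG2 cells transiently transfected with multiplexed GAL4-UAS reporter units expressing chimeric NR–Gal4 fusions; 24 h compound exposure. Reporter mRNA quantified by RT-PCR, 6-FAM labelling, HpaI digestion and capillary electrophoresis; gain-of-signal fitted against DMSO baseline.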

[19] = target: human RAR-related Orphan Receptor gamma (RORg), RORC (gene 6097) (UniProt P51449); test: ATG_RORg_TRANS: Attagene TRANS-FACTORIAL HepG2 Assay for human RAR-related Orphan Receptor gamma (RORg) (AID 2283011; active = hit-call score of the fitted dose curve at least 0.9, where 1 is the maximum)
Chain of human RAR-related Orphan Receptor gamma (RORg), RORC (gene 6097) (P51449 whole entry, looked up, the tested form may be a part): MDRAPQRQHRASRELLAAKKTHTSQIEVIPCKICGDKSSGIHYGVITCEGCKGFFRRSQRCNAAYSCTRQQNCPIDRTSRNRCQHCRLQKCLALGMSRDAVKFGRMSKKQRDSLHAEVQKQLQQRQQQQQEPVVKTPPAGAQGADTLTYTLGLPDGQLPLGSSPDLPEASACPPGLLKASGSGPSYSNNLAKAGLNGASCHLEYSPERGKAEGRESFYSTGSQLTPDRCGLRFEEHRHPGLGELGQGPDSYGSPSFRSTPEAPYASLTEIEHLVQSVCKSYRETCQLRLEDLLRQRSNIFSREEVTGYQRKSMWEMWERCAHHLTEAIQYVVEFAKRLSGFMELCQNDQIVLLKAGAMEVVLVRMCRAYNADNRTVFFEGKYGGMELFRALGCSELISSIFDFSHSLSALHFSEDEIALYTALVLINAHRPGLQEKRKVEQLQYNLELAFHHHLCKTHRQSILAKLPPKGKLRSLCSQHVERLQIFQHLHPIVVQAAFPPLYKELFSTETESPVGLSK
Method in brief: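 Readout: reporter transcript induction (RT-PCR, fluorescent primer extension, capillary electrophoresis) after 24 h compound exposure of transiently transfected HepG2 cells carrying a RORg-Gal4 chimera and GAL4-UAS reporters; DMSO served as baseline, with increasing signal fitted.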

In the case of `S=c1[nH]c2ccccc2s1`, the outcome [1] is reported as “inactive”, the AC50 [2] is reported as 100 µM (active) and the outcome [3] is reported as “inactive”. The outcome [4] was “inactive”, the outcome [5] was “inactive” and the outcome [6] was “inactive”. For the same compound, the outcome [7] was “inactive”, the outcome [8] was “inactive” and the AC50 [9] was 31.5 µM (active). For the same compound, the outcome [10] was “inactive”.
For `Cc1occc(=O)c1O`, the outcome [11] was “inactive”, the outcome [12] was “inactive” and the outcome [2] was “inactive”. For the same compound, the outcome [3] was “inactive”, the outcome [4] was “inactive” and the outcome [5] was “inactive”. The outcome [6] was “inactive”, the outcome [7] was “inactive” and the outcome [8] was “inactive”. The outcome [13] was “inactive”, the outcome [14] was “inactive” and the outcome [15] was “inactive”.
With `Cn1cnc2c1c(=O)[nH]c(=O)n2C` the outcome [11] was “inactive”, the outcome [12] was “inactive” and the outcome [2] was “inactive”. The outcome [3] was “inactive”, the outcome [4] was “inactive” and the outcome [5] was “inactive”. The outcome [6] was “inactive”, the outcome [8] was “inactive” and the outcome [13] was “inactive”. For the same compound, the outcome [14] was “inactive”, the outcome [9] was “inactive” and the outcome [16] was “inactive”. For the same compound, the outcome [10] was “inactive”.
In the case of `O=Cc1ccccc1C=O`, the outcome [1] is reported as “inactive”, the outcome [2] is reported as “inactive” and the outcome [3] is reported as “inactive”. For the same compound, the outcome [4] was “inactive”, the outcome [5] was “inactive” and the outcome [6] was “inactive”. The outcome [7] was “inactive”, the outcome [17] was “inactive” and the outcome [8] was “inactive”. For the same compound, the outcome [9] was “inactive” and the outcome [15] was “inactive”.
In the case of `Oc1ccccc1O`, the outcome [1] is reported as “inactive”, the AC50 [2] is reported as 31.1 µM (active) and the AC50 [3] is reported as 2.96 µM (active). For the same compound, the outcome [4] was “inactive”, the AC50 [5] was 2.17 µM (active) and the outcome [7] was “inactive”. For the same compound, the outcome [8] was “inactive”, the outcome [18] was “inactive” and the AC50 [13] was 10.1 µM (active). The outcome [16] was “inactive”, the outcome [15] was “inactive” and the outcome [10] was “inactive”.
In the case of `COC(=O)[C@H]1[C@H]2C[C@@H]3c4[nH]c5cc(OC)ccc5c4CCN3C[C@H]2C[C@@H](OC(=O)c2cc(OC)c(OC)c(OC)c2)[C@@H]1OC`, the outcome [1] is reported as “inactive”, the AC50 [12] is reported as 45.5 µM (active) and the outcome [2] is reported as “inactive”. The AC50 [3] was 10.4 µM (active), the AC50 [4] was 23.2 µM (active) and the AC50 [5] was 11.4 µM (active). The outcome [7] was “inactive”, the outcome [17] was “inactive” and the outcome [8] was “inactive”. For the same compound, the AC50 [13] was 16.9 µM (active) and the outcome [10] was “inactive”.
For `CCCCCCCCCC[N+](C)(C)[O-]`, the outcome [1] was “inactive”, the outcome [2] was “inactive” and the outcome [3] was “inactive”. The outcome [4] was “inactive”, the outcome [5] was “inactive” and the outcome [17] was “inactive”. The outcome [8] was “inactive”, the outcome [14] was “inactive” and the outcome [9] was “inactive”. For the same compound, the outcome [10] was “inactive”.
For `COC(=O)CCC(=O)OC`, the outcome [11] was “inactive”, the outcome [12] was “inactive” and the outcome [2] was “inactive”. For the same compound, the outcome [3] was “inactive”, the outcome [4] was “inactive” and the outcome [5] was “inactive”. The outcome [6] was “inactive”, the outcome [8] was “inactive” and the outcome [13] was “inactive”. The outcome [9] was “inactive”.
For `NC1CCCCC1`, the outcome [1] was “inactive”, the outcome [12] was “inactive” and the outcome [2] was “inactive”. For the same compound, the outcome [3] was “inactive”, the outcome [4] was “inactive” and the outcome [5] was “inactive”. For the same compound, the outcome [7] was “inactive”, the outcome [17] was “inactive” and the outcome [8] was “inactive”. The outcome [13] was “inactive”, the outcome [9] was “inactive” and the outcome [16] was “inactive”. For the same compound, the outcome [15] was “inactive” and the outcome [19] was “inactive”.
For `NC(=Nc1ccccc1)Nc1ccccc1`, the outcome [1] was “inactive”, the AC50 [2] was 43.9 µM (active) and the outcome [3] was “inactive”. For the same compound, the outcome [4] was “inactive”, the outcome [5] was “inactive” and the AC50 [6] was 6.06 µM (active). The outcome [7] was “inactive”, the outcome [17] was “inactive” and the outcome [8] was “inactive”. The outcome [9] was “inactive” and the outcome [10] was “inactive”.
